sEH activator: increases human soluble epoxide hydrolase activity; P34913; purified human sEH enzymatic activity, activator screen; activation, % at 2 µM; 91,000 compounds, 0.04% hits; AID 717; in the data active means activation above about 37%
Target sequence (P34913 whole entry, looked up): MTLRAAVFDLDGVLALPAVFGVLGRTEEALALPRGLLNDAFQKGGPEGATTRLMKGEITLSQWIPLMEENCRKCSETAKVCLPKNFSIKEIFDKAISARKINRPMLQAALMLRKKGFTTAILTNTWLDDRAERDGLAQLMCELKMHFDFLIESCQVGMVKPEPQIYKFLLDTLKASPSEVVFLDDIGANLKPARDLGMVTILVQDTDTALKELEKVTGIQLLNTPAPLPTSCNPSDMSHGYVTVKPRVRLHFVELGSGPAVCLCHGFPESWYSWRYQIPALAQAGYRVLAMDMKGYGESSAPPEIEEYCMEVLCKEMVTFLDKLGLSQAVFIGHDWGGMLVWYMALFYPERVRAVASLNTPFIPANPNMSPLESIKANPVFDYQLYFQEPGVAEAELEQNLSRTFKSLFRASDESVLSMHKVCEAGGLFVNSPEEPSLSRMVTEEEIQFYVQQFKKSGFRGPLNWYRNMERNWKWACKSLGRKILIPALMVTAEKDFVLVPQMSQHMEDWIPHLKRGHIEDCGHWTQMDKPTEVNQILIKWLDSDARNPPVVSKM
CYP2C9 activ: CYP2C9 (human) activation. P11712. recombinant CYP2C9, luciferin-H conversion, luminescence; hits give high values; factor 1 = untreated enzyme, 0 = blocked. activation factor at 5 µM. 96,000 compounds, 1.4% hits;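 active means activation factor of 2 or more for CYP2C9 at a 5 µM dose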;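 further: 0 = sulfaphenazole-blocked wells and 1 = vehicle-only wells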
CYP2C19 inh: blocks human cytochrome P450 2C19. inhibition, % at 5 µM. AID 778. CYP2C19 Supersomes, luciferin-H EGE luminescence, 30 min. 96,000 compounds, 21% hits. P33261;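 active means CYP2C19 inhibition above a set limit at 5 µM in the primary screen, cut at about 50% in these data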;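 further: plate controls were negative control wells for no effect and 2.5 mM tranylcypromine positive control for full effect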
sEH inh: blocks human soluble epoxide hydrolase activity. recombinant human sEH enzymatic activity assay. inhibition, % at 2 µM. 91,000 compounds, 0.34% hits. AID 707; in the data active means inhibition above about 80%
CYP2C9 inh: blocks human cytochrome P450 2C9; CYP2C9 Supersomes, luciferin-H conversion, luminescence; inhibition, % at 5 µM; AID 777; 96,000 compounds, 20% hits;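 active means blocking of liver enzyme CYP2C9 beyond about 50% at 5 µM, limit read from the data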
CYP2C19 act: increases human CYP2C19 enzyme activity; recombinant CYP2C19, luciferin-H EGE luminescence; hits give high values; 0 = fully inhibited enzyme, 1 = untreated enzyme; activation factor at 5 µM; AID 1025; P33261; 96,000 tested, under 10 active;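 active means activation factor of at least 2 at 5 µM in the primary screen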;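 further: 0 = wells with 2.5 mM tranylcypromine and 1 = vehicle-only wells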
* hit, by the source's call; . = not tested or not shown. Rows were chosen to be rich in hits. Some 27% of all compounds tested hit in one or more screens of this group.

SMILES	sEH activator	CYP2C9 activ	CYP2C19 inh	sEH inh	CYP2C9 inh	CYP2C19 act
COc1ccc(NC(=O)CCc2nc(-c3ccc(C)cc3)no2)cc1Cl	4	0.9	12	-2	11	0.9
O=C(COc1ccccc1)Nc1ccc2c(c1)nc1n2CCSC1	.	0.8	-8	.	17	1.1
Cc1cccc(OCCCOc2cccc3cccnc23)c1C	8	1.8	56*	-6	-82	0.4
CCOC(=O)c1c(NC(=O)C2COc3ccccc3O2)sc(C(C)=O)c1C (stereo not given)	14	0.5	22	-11	46	0.8
CC(NS(=O)(=O)c1ccccc1)C1COc2ccccc2O1 (stereo not given)	-2	0.9	54*	3	11	0.5
Nn1c(SCc2cccc3ccccc23)nnc1-c1ccco1	16	2.6*	36	-18	-164	0.6
CSCCC(C(=O)Nc1ccc2c(c1)OCO2)N1C(=O)c2ccccc2C1=O (stereo not given)	-5	0.5	34	6	52*	0.7
CCNc1nc(OCCNC(C)=O)nc(N(C)C)n1	1	1	-2	-1	-1	1
COc1ccc(Nc2nc(N3CCCC3)c3ccccc3n2)cc1	.	1	13	.	-2	0.9
COc1ccc(S(=O)(=O)N2CCN(C(=O)c3c(-c4ccccc4)noc3C)CC2)cc1	-1	0.9	39	2	14	0.6
O=C(c1ccc(=O)[nH]c1)N(Cc1ccco1)C1(C(=O)NC2CCCC2)CCCCC1	-10	1.1	-13	10	-12	1.1
CCOC(=O)CC(=O)Nc1ccc(Br)cc1C(=O)O	4	0.6	15	-3	45	0.8
CCOc1cc(/C=N/NC(=O)COc2ccccc2C)ccc1OC(=O)c1cccs1	-3	0.6	38	4	45	0.6
O=C(NCCC1=CCCCC1)C1COc2ccccc2O1 (stereo not given)	.	0.4	87*	.	58*	0.1
Cc1onc(-c2ccccc2)c1C(=O)N/N=C(\N)COc1ccc(Cl)cc1	-12	0.3	69*	12	74*	0.3
CN(C)c1ccc(C(c2nnnn2C2CCCCC2)N2CCN(C(=O)c3ccco3)CC2)cc1 (stereo not given)	14	.	.	-15	.	.
Cc1ccc2c(c1)CCCN2C(=O)c1ccoc1C	.	0.6	63*	.	35	0.4
Cc1ccc(S(=O)(=O)NCCC(=O)NCc2ccccc2)cc1	.	1.4	16	.	-36	0.8
CCOC(=O)COn1c(SCC(=O)OCC)nc2ccccc2c1=O	7	0.8	53*	-6	19	0.5
COc1ccc(OC)c(S(=O)(=O)N2CCC(C(=O)Nc3cccc(C)c3C)CC2)c1	-14	2.5*	10	14	-154	0.9
COC(=O)c1ccc(NC(=O)CN2CCN(S(=O)(=O)c3cc(Cl)ccc3OC)CC2)cc1	-10	2.7*	95*	10	-174	0.1
CCCCNC(=O)CS(=O)Cc1nc(-c2cccc(C)c2)oc1C (stereo not given)	-6	0.8	-3	5	24	1
O=C(c1ccco1)N1CCN(S(=O)(=O)c2ccc(S(=O)(=O)NC3CC3)cc2)CC1	16	0.8	4	-16	20	1
CCOC(=O)COc1ccsc1C(=O)OC	18	1.1	10	-16	-10	0.9
COc1ccc(NC(=O)C2CCN(S(=O)(=O)c3ccc(OC)c(OC)c3)CC2)cc1	3	0.8	32	-3	19	0.7
SMILES	sEH activator	CYP2C9 activ	CYP2C19 inh	sEH inh	CYP2C9 inh	CYP2C19 act
CCCCNC(=O)c1ccc2c(c1)N(CC)C(=O)CS2	.	1	25	.	0	0.7
CCn1c(N2CCN(C(=S)NC)CC2)nc2ccccc21	-8	0.7	66*	7	33	0.3
N#Cc1cc(N)ccc1Sc1ccccc1	6	2*	46	-4	-104	0.5
CC1(C)C(c2cccs2)=NC(c2ccccc2)N1O (stereo not given)	13	0.9	42	-14	13	0.6
Cc1cccc2c1OCC/C2=N\NC(=O)COc1ccccc1	1	0.6	23	-2	35	0.8
COc1ccc(C2Nc3ccccc3C(=O)N2Cc2ccco2)cc1CN1C(=O)c2ccccc2C1=O (stereo not given)	.	0.2	74*	.	85*	0.3
O=C(NCCc1ccc(Cl)cc1)C1CCN(c2cnccn2)CC1	-59	0.3	52*	59	66*	0.5
O=[N+]([O-])CC(=Nc1ccc(Cl)cc1)N/N=C\c1oc(O)c2ccccc12	-1	0.7	-2	-2	28	1

Compound activity from PubChem.
